HT1080 IDH1KD tx = toxicity to HT-1080 IDH1 knockdown cells (counter line). AID 686971. Potency, µM (doses to about 46.1 µM), inactives show at the top dose activity, negative = toxicity, usual class: cytotoxic. hit rate 2% among 360,000. HT-1080 IDH1 knockdown viability, ATP luminescence, 48 h;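 note: 0% = DMSO wells and -100% = cell-free medium wells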
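Using the IDH1-knockdown HT-1080 line run in the same batch and compound series as the NT line, viability after 48 h at 37 °C was determined by CellTiter-Glo luminescence and expressed as % activity.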
ATXN2 expr inh = reduces ATXN2 reporter expression in HEK-293 cells. HEK-293 ATXN2-luciferase reporter, luminescence, 24 h. Potency, µM (series often up to 57 µM), without a hit: top-dose activity change, negative = inhibition, most hits filed as inhibitors. hit rate 0.72% among 360,000. AID 1745845; note: % is set by controls: 0 for no effect and ±100 for the full control effect; nearly all actives have a fitted effect of over 55% in size
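qHTS (up to 57 uM final) was run with 24 h compound exposure of reporter cells at 37 °C. Each well was multiplexed: SteadyGlo luminescence measured ATXN2-luciferase expression after a fluorogenic Gly-Phe-AFC viability readout (25 uM final).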
HepG2 tox-1 = kills HepG2 cells in TGF-b inhibitor counter-screen; hit rate 0.76% among 410,000; HepG2 CAGA-GFP viability, ATP luminescence, 18 h; Potency, µM (top dose mostly 46.1 µM), without a hit: at the top dose activity change, negative = cytotoxicity, usual class: cytotoxic
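CellTiter-Glo luminescence gave cytotoxicity after 18 hours at 37 degrees C. The cells were HepG2 CAGA-GFP in 1% FBS DMEM, stimulated with 500 pg/mL TGF-beta after compound addition. %Activity was normalised to no-cell wells (complete cell-killing) and DMSO (no toxicity), and curves were fitted and classified.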
ATXN viability = reduces viability in counter-screen for ATXN expression inhibitors | Potency, µM (highest dose often 56.7 µM), usual class: cytotoxic | AID 651635 | S2 cells (HEK-293 line with an ATXN2-luciferase reporter) viability, CellTiter-Fluor protease fluorescence, 24 h | hit rate 0.49% among 400,000; note: nearly all actives have a fitted effect of over 40% in size
HT1080-NT tox = kills 2HG-producing HT-1080-NT fibrosarcoma cells; HT-1080-NT fibrosarcoma viability, CellTiter-Glo ATP luminescence, 48 h; Potency, µM (titrated, usually from 46.1 µM), for the others: top-dose activity, negative = less viability, most hits filed as cytotoxic; hit rate 1.6% among 360,000;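 note: NT is the 2HG producing partner of a matched IDH1 knockdown line; 0% = DMSO-treated cells and -100% = media-only wells without cells; nearly all actives have a fitted effect of over 55% in size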
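Viability of the 2HG-overproducing fibrosarcoma line after 48 hours of compound exposure at 37 degrees C was determined by luminescence with CellTiter-Glo, and concentration-effect curves were then fitted and categorized.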
TGFb inhibitor = TGF-b pathway inhibition | HepG2 CAGA-GFP TGF-b/SMAD3 reporter, GFP fluorescence, 18 h; TGF-beta stimulated, 500 pg/mL final | Potency, µM (titrated, usually from 46.1 µM), for the others: top-dose activity, negative = inhibition, actives largely listed as inhibitors | hit rate 1.2% among 410,000; note: % is set by controls: 0 for no effect and ±100 for the full control effect; nearly all actives have a fitted effect of over 65% in size
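HEPG2 CAGA-GFP reporter cells (1000/well, DMEM with 1% FBS) received compounds, then recombinant TGF-beta at 500 pg/mL final for 18 hours at 37 degrees C. Per-cell GFP summed per well was normalised to unstimulated and stimulated DMSO controls before curve fitting.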
TGFb CAGA inh = confirmation of TGF-b signaling inhibitors in HepG2 reporter cells; hit rate 63% among 1,600; shares compounds with TGFb inhibitor; Potency, µM (series often up to 46.1 µM), inactives show at the highest dose activity, negative = inhibition, most hits filed as inhibitors; HepG2 CAGA-GFP TGF-b reporter, GFP fluorescence, 18 h; cells stimulated with TGF-beta, 500 pg/mL; note: % is set by controls: 0 for no effect and ±100 for the full control effect; nearly all actives have a fitted effect of over 65% in size
HepG2 tox-2 = HepG2 cytotoxicity, TGF-b inhibitor counterscreen; shares compounds with TGFb inhibitor; HepG2 CAGA-GFP viability, ATP luminescence, 18 h; cells stimulated with TGF-beta, 500 pg/mL; Potency, µM (series often up to 46.1 µM), without a hit: top-dose activity, negative = cytotoxicity, hits mostly inhibitors; hit rate 27% among 1,600; AID 720535; note: % is set by controls: 0 for no effect and ±100 for the full control effect; nearly all actives have a fitted effect of over 70% in size
TGFb CCL64 inh = blocks TGF-b signaling in CCL64 reporter cells; shares compounds with TGFb inhibitor; Potency, µM (top dose mostly 46.1 µM), inactives show top-dose activity, negative = inhibition, actives largely listed as inhibitors; hit rate 41% among 1,600; CCL64 CAGA-GFP reporter, TGF-b stimulated, GFP fluorescence, 18 h; note: nearly all actives have a fitted effect of over 65% in size
COP TGFb inh = validation of TGF-b inhibitors in HepG2 COP promoter reporter. shares compounds with TGFb inhibitor. HepG2 COP-GFP TGF-b reporter, GFP fluorescence, 18 h; cells stimulated by added recombinant TGF-beta. Potency, µM (highest dose often 46.1 µM), without a hit: top-dose activity, negative = inhibition, actives largely listed as inhibitors. hit rate 3% among 1,600. AID 720537; note: nearly all actives have a fitted effect of over 70% in size
* = called active by the depositor; i = inactive; ? = inconclusive; . = not tested or not shown. Sampled rows, rich in hits. Any-hit rate of the full collection: about 3.8%. Calls come from the whole dose curve; as a rule, active = well fitted curve in the direction sought with a large enough effect; inconclusive = small, poorly fitted or top-dose-only effect, or another doubt; inactive = no such curve, though single readings can be large; an effect the other way counts as inactive or inconclusive. Potency is the fitted concentration of half-maximal effect.

SMILES	HT1080 IDH1KD tx	ATXN2 expr inh	HepG2 tox-1	ATXN viability	HT1080-NT tox	TGFb inhibitor	TGFb CAGA inh	HepG2 tox-2	TGFb CCL64 inh	COP TGFb inh
CC1(C(=O)Nc2ccccc2Cc2ccccc2)CCN1Cc1ccccc1Cl (configuration not stated)	?	?	-15%	i	?	13µM*	9.2µM*	?	16µM*	56%
Cc1ccccc1Cn1ccc(NC(=O)c2cnn3c2NC(c2ccccc2)CC3C(F)(F)F)n1 (configuration not stated)	?	-1%	-39%	i	?	7.9µM*	?	?	23µM*	40%
Cc1ccc(COC(=O)c2nn(C)c(=O)c3ccccc23)cc1	?	-16%	-9%	i	-16%	?	?	3%	6%	-8%
COc1ccc(CNC(=O)C2CCN(S(=O)(=O)Cc3ccccc3)CC2)cc1	.	6%	4%	i	.	9%	.	.	.	.
Cc1ccc(NC(=O)c2nc[nH]c2C(=O)NCCCNC(=O)c2[nH]cnc2C(=O)Nc2ccc(C)cc2)cc1	15%	2%	-2%	i	17%	?	?	?	?	?
CC1=C(c2ccc(C)cc2)S(=O)(=O)N(Cc2ccc(C(=O)Nc3ccc(F)cc3C)cc2)C1=O	.	-22%	2%	i	.	0%	.	.	.	.
O=C(Cc1cccc(NC(=O)C2CCCN(C(=O)C3CCCCC3)C2)c1)Nc1cccc(C(=O)N2CCCC2)c1 (configuration not stated)	2%	-13%	-16%	i	0%	?	?	-8%	-24%	-5%
C/C(=N/NC(=O)c1ccc(C(C)(C)C)cc1)c1ccccn1	5.8µM*	?	4%	i	7.3µM*	?	2.6µM*	?	9.2µM*	2%
CCOC(=O)C1=CCN(S(=O)(=O)c2ccc(C)cc2)C1c1cccc(Cl)c1 (configuration not stated)	?	?	-32%	i	-29%	10µM*	23µM*	-7%	0%	-8%
CCCCn1nnnc1C(c1ccccc1OC(F)(F)F)N1CCN(C/C=C/c2ccccc2)CC1 (configuration not stated)	?	-25%	-16%	?	?	13µM*	18µM*	-19%	?	21%
CC1=C(Nc2ccc(C(=O)O)cc2)C(=O)c2ccccc2C1=O	?	-13%	-59%	?	?	7.9µM*	15µM*	?	-20%	22%
Cc1cc(C)c2c(=O)cc(C(=O)NCc3ccc(S(N)(=O)=O)cc3)oc2c1	.	-9%	7%	i	.	28%	.	.	.	.
NC(=S)N=Nc1c(O)n(CCCl)c2ccc(Br)cc12	-9%	?	-18%	?	-2%	?	-12%	?	?	2%
Cc1ccc(N2CC(NC(=O)c3ccccc3Br)CC2=O)cc1 (configuration not stated)	.	.	-2%	.	.	18%	.	.	.	.
O=C(O)c1ccc(-c2cc3cccnc3c(-c3ccc4nonc4c3)n2)cc1	.	-24%	.	.	.	.	.	.	.	.
OC[C@@H]1CN(Cc2cccc(C(F)(F)F)c2)C[C@H](n2cnc3c(NCc4ccco4)ncnc32)O1	-17%	0%	-42%	i	-16%	-11%	.	.	.	.
O=C(CN(c1cccc(C(F)(F)F)c1)S(=O)(=O)c1ccccc1)Nc1cccc(Cl)c1	.	?	-52%	?	.	?	.	.	.	.
O=C(O)c1cccc(N/N=C(\N=Nc2ccccc2)c2ccccc2)c1	?	?	-25%	?	?	-14%	.	.	.	.
COc1cccc(/C=N/Nc2ncnc(Cl)c2N)c1O	4.1µM*	?	-27%	11µM*	8.2µM*	7.1µM*	?	12µM*	5.2µM*	57%
CC(C)(C)n1ncc2c(=O)n(Cc3ccccc3CS(=O)(=O)c3ccccc3)cnc21	.	.	-27%	.	.	-9%	.	.	.	.
Cc1onc(-c2ccccc2)c1C(=O)Cl	.	0%	.	i	.	.	.	.	.	.
Cc1ccccc1CS(=O)(=O)c1ncc(Cl)c(C(=O)Nc2ccc(F)cc2)n1	?	.	22µM*	.	?	10µM*	?	?	3.7µM*	?
Cc1cccc(NC(=O)Nc2ccc(C#N)cc2)n1	-3%	4%	-34%	i	-7%	2.5µM*	6.5µM*	8.2µM*	4.1µM*	27%
COC(=O)c1cc2oc3ccccc3c2n1CC(=O)Nc1ccc(OC)c(OC)c1	.	5%	-38%	i	.	-31%	.	.	.	.
CNc1ccc(C=O)cc1Cl	.	.	9%	.	.	4%	.	.	.	.
Cc1ccc(NC(=O)Cc2ccccc2F)cc1S(=O)(=O)N1CCCCCC1	-24%	-25%	-30%	?	0%	11µM*	8.2µM*	?	-23%	16%
COc1ccc([C@H]2CC(=O)C=C(c3cc(C=O)ccc3OC)C2)cc1OC	-3%	-6%	-6%	i	-2%	-6%	.	.	.	.
Cc1ccc(CNC(=O)c2cc3c(s2)-c2ccc(Cl)cc2SC3)cc1	.	-4%	0%	i	.	-4%	.	.	.	.
CCN(CC)c1ccc(Nc2nc(N3CCOCC3)c3ccccc3n2)cc1	?	-35%	-94%	i	11µM*	10µM*	?	21µM*	?	30%
COc1cc(/C=N/NC(=O)c2ccccc2O)ccc1OCC(=O)Nc1ccccc1	?	11%	-48%	?	-25%	-25%	.	.	.	.
